# Assay results as given in PubChem BioAssay (NCI).
# The panel holds about 83,000 compounds, 20% with a hit somewhere; the sample as a whole holds those more often.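 Cells were grown in 96-well plates and exposed to the test compound at a single concentration for 48 hours; results are reported as percent growth, with values below 10 considered active.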 A number with no mark means an inactive call. The source made the active and inactive calls.
# Legend:
# Test in all cases: NCI-60 one-dose screen, 48 h (100 = growth as untreated, 0 = no growth, -100 = all killed)
# Conditions in all cases: 10 µM unless noted
# [1] = test system: DU-145 prostate
# [2] = test system: K-562 leukemia
# [3] = test system: MALME-3M melanoma
# [4] = test system: MDA-MB-231 breast
# [5] = test system: RXF 393 renal
# [6] = test system: SF-268 CNS
# [7] = test system: SF-295 CNS
# [8] = test system: SF-539 CNS
# [9] = test system: UACC-257 melanoma
# [10] = test system: M14 melanoma
# [11] = test system: HCT-15 colon
# [12] = test system: HT29 colon
# [13] = test system: SNB-75 CNS
# [14] = test system: SNB-19 CNS
# [15] = test system: U251 CNS
# [16] = test system: PC-3 prostate
# [17] = test system: SK-MEL-5 melanoma
# [18] = test system: UACC-62 melanoma
# [19] = test system: LOX IMVI melanoma
# [20] = test system: SK-MEL-28 melanoma
Compound,growth [1],growth [2],growth [3],growth [4],growth [5],growth [6],growth [7],growth [8],growth [9],growth [10],growth [11],growth [12],growth [13],growth [14],growth [15],growth [16],growth [17],growth [18],growth [19],growth [20]
O=C(c1ccccc1)c1ccc(Oc2ccc([N+](=O)[O-])cc2[N+](=O)[O-])cc1,95.9%,11.9%,70.2%,89.5%,81.1%,87.8%,91.2%,55.3%,71%,53.8%,2.7% (active),2.81% (active),85.2%,77.4%,35%,75.4%,32.2%,62%,5.97% (active),101%
O=C(O)C1C(c2ccccc2)c2ccccc2C(O)C1CO (stereo not given),136%,111%,146%,94.9%,123%,116%,120%,99.7%,98.9%,99.5%,98.2%,106%,80.7%,99.8%,105%,91.5%,107%,95.3%,103%,111%
COP(=O)(OC)C(c1ccc(O)cc1)(c1ccc(O)cc1)c1ccc(O)cc1,105%,90.6%,127%,93.7%,67.2%,106%,82.7%,107%,100%,86%,102%,110%,112%,106%,105%,92.8%,87.3%,98.7%,103%,118%
COc1cccc(N2CCN(c3cccc(C)n3)CC2)c1,106%,85.2%,102%,101%,76.4%,129%,83.2%,101%,97.7%,89.9%,105%,94.9%,133%,113%,97.7%,99.6%,92.4%,95.1%,103%,111%
[N-]=[N+]=NCc1ncc(-c2ccc(C(F)(F)F)cc2)c(NC2CCCCCC2)n1,73.4% [50 µM],34.5% [50 µM],85% [50 µM],73% [50 µM],87.7% [50 µM],75.5% [50 µM],49.9% [50 µM],82.2% [50 µM],89.3% [50 µM],74.6% [50 µM],80.2% [50 µM],69.8% [50 µM],65.8% [50 µM],85.2% [50 µM],73% [50 µM],35.6% [50 µM],84.2% [50 µM],79.2% [50 µM],82.2% [50 µM],98.1% [50 µM]
CCOC(=O)c1sc(NC(=O)COc2cccc(/C=C3\Cc4ccc(Cl)cc4C3=O)c2)nc1C,117%,89.9%,138%,81.1%,131%,116%,125%,107%,110%,110%,97.4%,118%,113%,99.9%,99.4%,103%,97.4%,95.8%,97.7%,118%
C=C1CCC2C3(C)COC(c4ccccc4)OC3CCC2(C)C1C/C=C1/C(=O)OCC1OC(C)=O (stereo not given),108%,74.2%,105%,94.9%,41%,102%,100%,105%,91.3%,89.4%,79.1%,65.7%,75.3%,95.6%,71.2%,78.5%,60.7%,90.2%,12.3%,118%
C[C@@H]1[C@H]2[C@H](C=C3[C@@H]4CC[C@H]5Cc6nc7c(nc6C[C@]5(C)[C@H]4C[C@@H](O)[C@@]32C)C[C@@H]2CC[C@H]3C4=C[C@@H]5O[C@@]6(CC[C@](C)(CO)O6)[C@@H](C)[C@@]5(O)[C@@]4(C)[C@H](O)C[C@@H]3[C@@]2(C)C7)O[C@]12CCC(C)(C)O2,45.2%,-7.07% (active),38.8%,-0.32% (active),-44.4% (active),31.2%,-63.4% (active),3.28% (active),26.6%,8.26% (active),11.2%,-14.6% (active),-9.04% (active),25.1%,7.53% (active),-32% (active),0.934% (active),-0.259% (active),3.2% (active),40.8%
CC(C)CC1NC(=O)C(CCCN)NC(=O)C(C(C)C)NC(=O)C2CCCN2C(=O)C(Cc2ccccc2)NC(=O)C(CC(C)C)NC(=O)C(CCCN)NC(=O)C(C(C)C)NC(=O)C2CCCN2C(=O)C(Cc2ccccc2)NC1=O (stereo not given),-52.5% (active),-53.1% (active),-76.3% (active),-54.4% (active),-65.7% (active),-85.4% (active),-77.4% (active),-82.5% (active),-72.9% (active),-63.8% (active),7.83% (active),-51.7% (active),-81.5% (active),-83% (active),-94.4% (active),-49.2% (active),-98.3% (active),-75.3% (active),-86.7% (active),-72.1% (active)
COc1c(O)cc2c(c1CC=C(C)C)OC(=O)c1c(cc(O)c(CC=C(C)C)c1O)O2,71.6%,23.9%,113%,4.16% (active),-43.5% (active),41%,81%,68.8%,92.6%,27.3%,44.1%,86.9%,49.7%,48.4%,27.2%,24.5%,40.8%,67.2%,-27.5% (active),80.5%
C[C@H]1O[C@@H](O[C@H]2[C@@H](O)C[C@H](O[C@H]3[C@@H](O)C[C@H](O[C@H]4CC[C@]5(C)C6C[C@@H](O)[C@]7(C)[C@@H](C8=CC(=O)OC8)CC[C@]7(O)C6CC[C@@H]5C4)O[C@@H]3C)O[C@@H]2C)C[C@H](O)[C@@H]1O (stereo not given in full),-100% (active),-24.2% (active),-57.2% (active),-83.6% (active),-22.4% (active),-100% (active),-99.9% (active),-96.2% (active),-100% (active),-81.6% (active),-94.9% (active),-84.5% (active),-75.6% (active),-100% (active),-100% (active),-21.3% (active),-100% (active),-98.8% (active),-98.1% (active),-56.3% (active)
O=C(CNC(=O)c1cccc2ccccc12)Nc1ccccc1Cc1ccccc1,48.4% [5 µM],12.3% [5 µM],46.8% [5 µM],64.1% [5 µM],47.2% [5 µM],48.6% [5 µM],17.1% [5 µM],26.7% [5 µM],25.4% [5 µM],10.6% [5 µM],28% [5 µM],4.74% [5 µM] (active),32% [5 µM],54.3% [5 µM],24.3% [5 µM],31.6% [5 µM],34.4% [5 µM],51.3% [5 µM],38.2% [5 µM],61% [5 µM]
CSc1nc(Nc2ccc(S(=O)(=O)Nc3ccon3)cc2)c(C#N)c(-c2ccc(Cl)cc2)n1,106%,-0.642% (active),111%,102%,110%,105%,113%,106%,112%,88.1%,87.9%,101%,102%,101%,88.2%,109%,97.4%,107%,62.3%,118%
COc1ccc(C2=NN(C=O)C(c3cccc(Nc4ccnc5cc(Cl)ccc45)c3)C2)cc1 (stereo not given),33.2%,6.65% (active),25.2%,42.4%,17.2%,41.2%,0.467% (active),9.03% (active),23.2%,19.1%,16.6%,4.88% (active),8.36% (active),40%,19.6%,22.8%,-21.5% (active),32.3%,25%,50.6%
CC(C)Sc1nc(Cl)c(C#N)c(-c2ccc(F)cc2)n1,113%,16.2%,100%,111%,116%,106%,108%,96.5%,118%,94.5%,87.4%,103%,97.3%,113%,92.9%,106%,100%,102%,70.2%,119%
